Many of the other results were omitted from the sample, so hits are more common in it than they were.
PRC2 inh: inhibitors of human EZH2/PRC2 methyltransferase | AID 651548 | Q15910 | inhibition, % at 12.5 µM | 57,000 tested, 0.35% active | PRC2 H3K27 methylation, DELFIA TRF, 1 h;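 active means mean inhibition of replicates at least 50% and every single replicate also reaching 50%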;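 further: dimethyl H3K27 on biotinylated H3 21-44 peptide detected by antibody; plate controls were median neutral control wells for no effect and median positive control wells for full effect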
An asterisk follows results filed as active.

SMILES	PRC2 inh
Cc1ccc([N+](=O)[O-])cc1NC(=O)CSc1nnc(-c2ccncc2)n1-c1ccccc1	5.1
O=C(NO)c1cccc(C(=O)N/N=C/c2cccc(O)c2O)c1	78.5*
CO[C@@H]1CN(C)C(=O)c2cc(NC(=O)C3CCOCC3)ccc2OC[C@@H](C)N(Cc2cccnc2)C[C@@H]1C	5.0
O=C(CCCCCC(=O)N/N=C/c1cc(O)ccc1O)NO	0.1
COc1cc(C[C@H]2CO[C@H](c3ccc(O[C@@H]4O[C@H](CO)[C@@H](O)[C@H](O)[C@H]4O)c(OC)c3)[C@H]2CO)ccc1O	99.5*
COc1ccc([Si](C)(C)[C@@H]2[C@@H](CCO)O[C@]3(C(=O)N(c4ccccc4)c4ccccc43)[C@H]2C)cc1	50.7*
C[C@@H]1CN([C@H](C)CO)S(=O)(=O)c2ccc(/C=C/c3ccccc3)cc2O[C@@H]1CN(C)Cc1ccc(C(=O)O)cc1	19.5
C[C@H](CO)N1C[C@H](C)[C@H](CN(C)Cc2ccc(C(=O)O)cc2)Oc2cc(/C=C/c3ccccc3)ccc2S1(=O)=O	52.1*
CC1(C)CC(=O)C2=C(C1)N(Cc1ccco1)C(=O)C2(NC(=O)c1ccco1)C(F)(F)F (stereo not given)	-5.2
O=C1CC(c2ccc(O)cc2)Oc2cc(O[C@@H]3O[C@H](CO)[C@@H](O)[C@H](O)[C@H]3O)cc(O)c21 (stereo not given in full)	-2.1
CC(C)NC(=O)N(C)C[C@@H]1Oc2c(NS(C)(=O)=O)cccc2C(=O)N([C@H](C)CO)C[C@H]1C	2.8
CCCC(=O)Nc1ccc2c(c1)OC[C@@H](C)N(CCC(F)(F)F)C[C@@H](C)[C@@H](OC)CN(C)C2=O	7.8
Cc1cc(C)nc(NS(=O)(=O)c2ccc(NC(=O)c3ccc(C(=O)c4ccccc4)cc3)cc2)n1	7.4
O=C(Nc1ccc(OCc2nc3ccccc3s2)cc1)c1cccc(I)c1	20.3
COc1cc(OC)cc(-c2nnc(SCC(=O)Nc3sc4c(c3C#N)CCCC4)o2)c1	67.7*
COc1ccc([Si](C)(C)[C@@H]2[C@@H](CCn3cc([C@H](O)c4ccccc4)nn3)O[C@]3(C(=O)N(c4ccccc4)c4ccccc43)[C@H]2C)cc1	11.2
COc1ccc([Si](C)(C)[C@@H]2[C@@H](CCO)O[C@]3(C(=O)N(C)c4ccccc43)[C@H]2C)cc1	12.3
O=C(CSc1n[nH]c(-c2ccc(Cl)cc2Cl)n1)Nc1ccccc1F	-5.4
C[C@H]1CN([C@@H](C)CO)S(=O)(=O)c2ccc(Br)cc2O[C@H]1CN(C)Cc1ccccc1	-4.9
CCCCN(CCCC)c1ccc(/C=N/NC(=O)c2ccccc2O)cc1	18.9
COc1ccc(NC(=O)N[C@@H]2CC[C@H](CCNC(=O)CCN3CCCCC3)O[C@H]2CO)cc1	-3.6
O=C(Nc1ccc(S(=O)(=O)Nc2ncccn2)cc1)c1ccc(-c2ccccc2)cc1	28.1
Cc1cc(C)c(C#N)c(SCC(=O)Nc2sc3c(c2C#N)CCC3)n1	5.9
COC(=O)C1=CO[C@@H](O[C@@H]2O[C@H](CO)[C@@H](O)[C@H](O)[C@H]2O)[C@@H]2[C@@](C)(O)[C@@H](OC(=O)/C=C/c3ccc(OC)c(O)c3)C[C@]12O	52.5*
C[C@@H]1CN([C@@H](C)CO)C(=O)c2cc(C#CC3CC3)cnc2O[C@H]1CN(C)C(=O)C1CCCCC1	-29.5
SMILES	PRC2 inh
C[C@@H]1O[C@@H](O[C@H]2[C@H](Oc3cc(O)c4c(=O)cc(-c5ccc(O)cc5)oc4c3)O[C@H](CO)[C@@H](O)[C@@H]2O)[C@H](O)[C@H](O)[C@H]1O	-5.2
C[C@H](CO)N1C[C@H](C)[C@@H](CN(C)Cc2ccc(F)cc2)Oc2cc(Br)ccc2S1(=O)=O	58.1*
CC(C)CC(=O)O[C@@H]1OC=C(CO[C@@H]2O[C@H](CO)[C@@H](O)[C@H](O)[C@H]2O)[C@H]2C[C@H](O)[C@@](C)(O)[C@@H]12	9.7
COc1ccc(OCC(=O)Nc2sc3c(c2C#N)CCC3)cc1	13.5
COc1ccc(OC)c(NC(=O)COc2ccc(C(C)(C)C)cc2)c1	35.3
COc1cc(/C=C/c2cc(O)cc(O[C@@H]3O[C@H](CO)[C@@H](O)[C@H](O)[C@H]3O)c2)ccc1O[C@@H]1O[C@H](CO)[C@@H](O)[C@H](O)[C@H]1O	28.0
COc1c(Cl)ccc(Cl)c1C(=O)Nc1ccc(S(=O)(=O)Nc2cc(C)nc(C)n2)cc1	-2.1
O=C(/C=C/c1ccc(O)cc1)CC(=O)/C=C/c1ccc(O)cc1	1.0
O=C1C[C@@](C(=O)NCc2ccccc2)(c2ccc([N+](=O)[O-])cc2)[C@@H](c2ccc(CO)cc2I)N1CC12CC3CC(CC(C3)C1)C2	-19.4
O=C(O)C[C@H]1C[C@H]2c3cc(NC(=O)NC4CCCCC4)ccc3O[C@H]2[C@@H](CO)O1	-6.6
C[C@H]1CN([C@@H](C)CO)C(=O)c2cc(-c3ccc(F)cc3)cnc2O[C@H]1CN(C)C(=O)c1ccncc1	7.9
Cc1cc(CSc2cc(C)c(Cl)cc2C)no1	56.2*
O=C1CCCc2c1n(CCN(Cc1ccccc1)Cc1ccccc1)c1ccc(Cl)cc21	-6.0
Cc1ccc(S(=O)(=O)N(C)CCCc2nc3ccccc3[nH]2)cc1	4.6
CO[C@@H]1CN(C)C(=O)c2ccc(NS(C)(=O)=O)cc2OC[C@@H](C)N(CC2CCCCC2)C[C@H]1C	-9.4
N#Cc1c(NC(=O)CSc2n[nH]c(-c3ccc(Cl)cc3Cl)n2)sc2c1CCCC2	52.2*
C[C@@H]1CN([C@H](C)CO)C(=O)c2cccc(NC(=O)c3ccncc3)c2O[C@H]1CN(C)S(C)(=O)=O	-3.6
CCCCCCCCC(=O)NCc1cc(OC)c(O)cc1I	12.3
C[C@@H]1CC[C@]2(C(=O)OC3OC(CO)C(OC4OC(CO)C(O)C(O)C4O)C(O)C3O)CC[C@]3(C)C(=CCC4[C@@]5(C)CC[C@H](O)[C@](C)(C(=O)O)C5CC[C@]43C)C2[C@]1(C)O (stereo not given in full)	60.5*
CC(C)(C)c1cc(C(F)(F)F)c(C#N)c(SCC(=O)Nc2cccc(F)c2)n1	-5.1
C[C@H]1CN([C@@H](C)CO)S(=O)(=O)c2ccc(Br)cc2O[C@H]1CN(C)Cc1ccc(F)cc1	23.8
C[C@@H]1CN([C@H](C)CO)C(=O)c2cc(-c3ccc(F)cc3)cnc2O[C@H]1CN(C)C(=O)Cc1ccccn1	-2.7

Screens (PubChem BioAssay)
